These results are taken from the supplement of paper PMC6555819.

This experiment deals with VDR:RXRa (NR concentration 270 nM, RXRa partner concentration 90 nM). Nature of the experiment: PBM binding z-score (relative to random genomic background probes); higher = stronger binding; sequences stand for … in GC…GCGATTGACAGCGTAGAATGAAGG
Here is the method: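 Protein-binding microarray (Agilent 4x180K custom design, double-stranded 60-nt probes: 5' GC cap, 34-nt variable region, 24-nt constant primer region; full probe sequence given). Purified or IVT nuclear receptor:RXRα heterodimers (3:1 NR:RXRα, mostly 270:90 nM) or homodimers were incubated for 1 h in PBS with 2% milk and no ligand, then detected with Alexa488 antibodies. Fluorescence from o1-orientation probes (~5 replicates averaged) was converted to z-scores against 500 random hg19 background probes. Variable regions are seed direct-repeat (DR0–DR5) sites, all their single-nucleotide variants and half-site ablations.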
In turn, CCAGACAGGTGAAAGGTGACTCAGTCTGGTACGC returned a PBM binding z-score of 1.3.

In turn, GATACAGGGTCAGCTAGAGGCGAGAGTATGGAAA showed a PBM binding z-score of 2.6.

Regarding CCAACTAGGTCAAGGTCAAAGTCGGTTTGTGCCA, the PBM binding z-score turned out to be 5.14.

GCTTCTAGGTCAACTGATGGTCAGCTAAAGCTCG gave a PBM binding z-score of 2.06.

Regarding CAGGCTAGGTCAGGGCCAGTATAGGAGGAACGTT, the PBM binding z-score was determined as 0.258.

Consider TCATATAGGTAGATGCTAGGTGAAAGTCCGATCT, for which the PBM binding z-score was found to be 0.638.

CTGGAAAGGTCGTGCTCAGGTGAGTATACCAAAC: the PBM binding z-score was determined as 3.1.

Consider ACTATTAGTTGACTTAGGGCAGCCGATACGACGC, for which the PBM binding z-score stood at 0.0476.

In turn, TTACCAAAGTGAAGGTCGTTGATCCCTCTGTAGA gave a PBM binding z-score of 0.954.

As for GGAACGAGGGCATTCGAGTTAATAGCATGGCGAT, the PBM binding z-score was determined as 2.35.

Sequence TCCTGTAGATCAGCAGGTTAAGAAAGCTGGCCAA displayed a PBM binding z-score of 0.177.

TGAATGAGATTAAAGATCAGGGAACGTGGCGTCG: the PBM binding z-score is -0.176.

Sequence TCAGACAGGTGCAGGTAACTCAGGTACGCAGTCG came in with a PBM binding z-score of 0.362.

As for CCGACTGGGGCAGAAAGGTTACCAGACCATCCGG, the PBM binding z-score was 0.696.

The sequence CTCGAAAGGTCGGTTGAGGTGAGTATTCGGATAA had a PBM binding z-score of 2.16.

The sequence TCATATAGGTAAACCGGTGAAAGTCCGTAAGTTA returned a PBM binding z-score of 0.87.

The sequence CCTTACGGGTCACTAACAGGTTATAGCATTTGGA showed a PBM binding z-score of 3.28.

For ATCTCTAGGTAATCAAGTTCAGTGAATGCCGAAC, the PBM binding z-score was 4.21.

In the case of AATACACGGTCACTAGGCCAGAGTAGGTACGAAT, the PBM binding z-score was determined as 0.248.

In the case of CGACCTAGGTCAAGGACAGTGAATCTCCGCACGC, the PBM binding z-score was found to be 1.96.

As to CCTTACGGGTCACTGACAGGTTATCGCATTTGGA, the PBM binding z-score came to 3.85.

TGTCAAAGTTCAAAGGTAACGTAGGTATCCACAC: the PBM binding z-score is 5.15.

The sequence CCGACTGGGTCAGAAAGGTTACCATACCATCCGG yielded a PBM binding z-score of 4.2.

Take CCTACGGGGCCATCAGGTCATTGATATCAACGTT: the PBM binding z-score was determined as 3.06.

For the sequence TAGCCTAGGTAATTGGGCCAGTATAGTACGCATC, the PBM binding z-score was -0.627.

TCATATAGGTAATTGCTAGGTGAAAGTCCGATCT registered a PBM binding z-score of 0.884.

Consider AGAATGAGGTTACCAAAGATCAGGGAGACGCTTG, for which the PBM binding z-score came to 1.51.

AGTCGAAGTTCACTAGGTAACGTAAGATTCAGCT returned a PBM binding z-score of 2.44.

Consider CAAACTAGGTCACGGGAAGGTCAAAGTCCGCATG, for which the PBM binding z-score was 6.27.

In the case of AGAATGAGGTTACCAAGGATCAGGGAAACGCTTG, the PBM binding z-score came out at 2.03.

For the sequence TAGCCTAGGTCATGCAGGGGCCAGTATAGAAAGC, the PBM binding z-score was found to be 2.7.

For the sequence CGTCCAAGGTCAAAGGTCAGTGTAGAGATGACGG, the PBM binding z-score turned out to be 6.6.

The sequence ATCTCTAGGTAAAATTCAGTGAAAGATCGATAGA returned a PBM binding z-score of 0.35.

With CAAACAGGGTCAGCTAGGCCAGAGTAGGGACGGC, the PBM binding z-score is 4.09.

Sequence ATCTCTAGGTAACCAAGTTCAGTGTATGCCGAAC showed a PBM binding z-score of 3.91.

The sequence CCTAGCAGGCCAATCTGGGTCAATCAAGGCTTGA yielded a PBM binding z-score of 0.445.

With CCTGCTATGTCATGGTCAGCTAATCTACAGTATG, the PBM binding z-score was -0.0549.

With CATCCAAGGTCAAGGTCAGTGAAAGAGACTCGAA, the PBM binding z-score came out at 5.07.

Consider ACAGCCAGGTGATGAAGGTAACTCAGGCTATCAT, for which the PBM binding z-score was -0.126.

Take GTACCAAGGTGAATAGGTCGTTGAAGAGTAGGCG: the PBM binding z-score amounted to 1.01.
